Out of some 52,000 compounds screened, about 4,300 (8.3%) were called active. Only a selection was taken, and actives are over-represented in it overall. A number with no mark means an inactive call. Cut-off read from the data, not from the text of the source: active = survival mostly below about 52% (no sharp cut-off); inactive = mostly above about 56%.

This assay relates to DeltatarO mutant. The assay can be described thus: S. aureus survival, RN4220 and DeltatarO strains – OD600, teichoic acid synthesis inhibitors, primary screen (AID 463173). As to conditions: S. aureus RN4220 wild type/DeltatarO growth, OD600, 18 h, stronger effect = lower value, screened at 18.75 µg/mL (by protocol).
On to `Cc1cccc(N(CC(=O)NCCSc2ccc(Cl)cc2)S(=O)(=O)c2ccccc2)c1C`, for which the survival was 49%.

With `CCOc1cccc(C(=O)Nc2c(C(=O)c3ccc(OC)cc3)oc3ccccc23)c1`, the survival is 28% (active).

As to `COc1ccc(Cl)cc1NC(=O)N1CCC(CN2CCc3ccccc3C2)CC1`, the survival is 109%.

In the case of `O=C(Nc1cc(Cl)cc(Cl)c1)c1ccc(F)c(S(=O)(=O)N2CCCC2)c1`, the survival is 78%.

Turning to `COc1cccc(N2CCN(C(=O)c3cc4c(=O)oc5ccc(C)cc5c4s3)CC2)c1`, the survival is 89%.

In the case of `Cc1cccc(CNC(=O)c2ccc3oc(=O)n(Cc4ccccc4)c3c2)c1`, the survival is 76%.

With `Cc1coc2cc3oc(=O)c(CCC(=O)NCc4ccccc4Cl)c(C)c3cc12`, the survival was 66%.

With `Cc1cccc(-c2noc(-c3ccccc3OCC(=O)Nc3ccccc3[N+](=O)[O-])n2)c1`, the survival is 94%.

In the case of `Cc1ccc(-c2cc3ncc(C(=O)c4cc(Cl)c(C)cc4O)cn3n2)cc1`, the survival was 84%.

In the case of `COCCN1C(=O)c2[nH]nc(-c3c(C)cc(C)cc3O)c2C1c1cccc(O)c1` (centres undefined), the survival is 57%.

For `CCN(CCCNC(=O)c1cc2c(=O)n(CC)c3ccccc3c2s1)Cc1ccccc1`, the survival is 101%.

In the case of `CCOC(=O)c1cc(OC(=O)c2ccc(C)cc2)n(-c2ccccc2)n1`, the survival was 137%.

On to `O=C(NC1CCCCCC1)c1ccc2c(c1)sc1nc(-c3ccc(F)cc3)cn12`, for which the survival is 85%.

Consider `O=C(CSc1ncc(-c2ccccc2)[nH]1)Nc1cccc(Br)c1`, for which the survival is 9% (active).

In the case of `COc1ccc(C(=O)Oc2c(Sc3ccccc3)c(C)nn2-c2ccccc2)cc1OC`, the survival is 47%.

Consider `COc1ccc(-c2cn3nc(N4CCC(C(=O)NCc5ccc(F)cc5)CC4)sc3n2)cc1`, for which the survival was 88%.

Turning to `COc1ccc(-c2cc(C(=O)Oc3ccc(Br)cc3)c3ccccc3n2)cc1`, the survival was 48%.

On to `CC(C)(C)C(=O)Nc1cccc(C(=O)OCc2cc(=O)n3nc(C4CCCCC4)sc3n2)c1`, for which the survival was 124%.

For the compound `CN1CCN(C(=O)C23CC4CC(CC(C4)C2)C3)CC1`, the survival was 111%.

As for `CCOC(=O)Cn1c(=O)c2c(nc(N3CCOCC3)n2Cc2ccccc2)n(C)c1=O`, the survival is 43% (active).

As to `CN(CCCNC(=O)c1cc2c(=O)n(C)c3ccccc3c2s1)Cc1ccccc1`, the survival is 94%.

For `CCOC(=O)c1cccc(NC(=O)CCn2c(=O)oc3ccccc32)c1`, the survival was 39% (active).

For the compound `COc1ccc(CCC(=O)NCCc2csc(-c3cccc(F)c3)n2)cc1`, the survival was 83%.

Regarding `COc1ccc(C)cc1NC(c1nnc(-c2ccccc2)o1)c1ccc(F)cc1Cl` (centres undefined), the survival is -3% (active).

As for `O=c1c2c(nc3n1CCCS3)-c1ccccc1CC21CCCC1`, the survival is 73%.

For the compound `CCOc1ccc(/C=C/c2nc(C#N)c(NC3CCCCC3)o2)cc1`, the survival was 65%.

On to `CCc1ccc(C2c3c(-c4cc(C)ccc4O)n[nH]c3C(=O)N2Cc2cccnc2)cc1` (centres undefined), for which the survival was 61%.

Regarding `Cc1c(C(=O)N2CCOCC2)sc(NC(=O)c2ccc3c(c2)OCO3)c1C#N`, the survival is 90%.

As for `Cc1ccc(C)c(NC(=O)c2ccc3c(c2)CCCN3S(C)(=O)=O)c1`, the survival was 81%.

Turning to `COc1cc(OC)c(NC(=O)CCc2nc(C3=CCN(Cc4cccc(Cl)c4)CC3)no2)cc1Cl`, the survival was 75%.

For the compound `O=C(NC1CCCCC1)c1ccc(CSc2nc3cccnc3n2Cc2cccc(F)c2)cc1`, the survival is 83%.

With `CCc1ccc(NC(=O)N(Cc2c[nH]c3ccccc23)C2CCCCC2)cc1`, the survival is 84%.

As for `Cc1c2cnn(-c3ccccc3)c(=O)c2c(C)n1CCCC(=O)Nc1ccc(F)cc1F`, the survival was 72%.

For `Cc1cc(C)cc(-n2c(SCC(=O)Nc3nnc(C)s3)nc3c([nH]c4ccccc43)c2=O)c1`, the survival was 68%.

Turning to `Oc1c(C(c2ccc(Cl)cc2Cl)N2CCCC2)sc2nc(-c3ccco3)nn12` (centres undefined), the survival is 68%.

For the compound `Cc1ccc(C(=O)Nc2ccc(C(=O)OCc3cc(=O)n4c5c(sc4n3)CCCC5)cc2)cc1`, the survival is 83%.

Consider `O=C(NC1CCCCCC1)C1c2ccccc2C(=O)N1Cc1ccc(F)cc1` (centres undefined), for which the survival is 111%.

Consider `CC(=O)Nc1ccc(NC(=O)C(c2ccccc2)N2Cc3ccccc3C2=O)cc1` (centres undefined), for which the survival is 119%.

With `CC(=O)c1cccc(NC(=O)c2nc(-c3ccccc3)n(-c3cccc(C)c3)n2)c1`, the survival was 64%.

As to `O=C(NCc1ccc2c(c1)CCN2C(=O)c1ccccc1)c1ccccc1`, the survival was 79%.

`COC(=O)Cn1c(SCCOc2ccccc2OC)nc2ccccc21`: the survival was 51%.

Consider `CCc1ccccc1NC(=O)NCc1ccc2c(c1)CCN2C(=O)c1ccccc1`, for which the survival was 125%.

As to `CCc1cccc(C)c1NS(=O)(=O)c1c(C(=O)N2CCCCCC2)c(C)n(C)c1C`, the survival is 101%.

For the compound `CCOC(=O)C1=C(CS(=O)(=O)c2ccc(F)cc2)NC(=O)NC1c1ccc(OCC)c(OC)c1` (centres undefined), the survival is 119%.

For the compound `COc1cc(C(=O)Nc2ccc(Cl)c(-c3nc4ncccc4o3)c2)cc(OC)c1OC`, the survival is 123%.

`CCOc1ccc(CCNC(=O)c2nnc(Cc3ccc(Cl)cc3Cl)o2)cc1OCC`: the survival is 83%.

For the compound `COc1ccc(CNC(=O)C2(c3cccs3)CCOCC2)cc1`, the survival was 72%.

Consider `Cc1ccc(-c2nc(S(=O)(=O)c3ccc(C)cc3)c(N3CCCCC3)o2)cc1`, for which the survival is 0% (active).

Turning to `Cc1cc(C)cc(NC(=O)c2sc3nc4n(c(=O)c3c2C)N=C(c2ccccc2)CS4)c1`, the survival is 69%.

For the compound `Cn1c(C(=O)NCc2ccc(F)cc2)cc2cc(S(=O)(=O)N3CCCCC3)ccc21`, the survival is 126%.

As to `O=C1CC2CCC(CN1)N2S(=O)(=O)c1ccc(C(=O)O)cc1` (centres undefined), the survival was 93%.

`COc1ccc(N2CCN(C(=O)Cc3noc4ccc(C)cc34)CC2)cc1`: the survival was 42% (active).

As for `COCCNC(=O)CSc1nc2cc3c(cc2c(=O)n1CCCCCC(=O)NCc1ccc(OC)cc1)OCO3`, the survival is 67%.

In the case of `CCn1cc2nc(SCc3cccc(C(F)(F)F)c3)n(Cc3ccc(Cl)cc3)c(=O)c2n1`, the survival is 124%.

Regarding `CN(C)CCNC(=O)c1ccc(-n2c(-c3ccccc3)cc3c2CCCC3)cc1`, the survival was 33% (active).

For the compound `CCc1ccc(NC(=O)CSc2ccccn2)cc1`, the survival was 89%.

Turning to `CCN(CC)S(=O)(=O)c1nnc(NC(=O)c2ccc(C)cc2)s1`, the survival is 63%.

With `Cc1ccc(NS(=O)(=O)c2c(C)nc3sccn3c2=O)c(Cl)c1`, the survival was 132%.

`CCOC(=O)c1cc(-c2ccccc2)n(-c2cccc(C(=O)Nc3cccc(SC)c3)c2)c1C`: the survival was 32% (active).

For the compound `Cc1ccc(-n2ncc3c(NCCC4=CCCCC4)ncnc32)cc1`, the survival is 20% (active).

Consider `Cc1cc(F)ccc1Nc1nc2ccc(Cl)cc2n2cnnc12`, for which the survival was 90%.

As to `CSc1ccc(CNC(=O)CCn2c(=O)c3cccn3c3ccc(F)cc32)cc1`, the survival was 59%.

Consider `CCOc1ccc(-n2c(=O)c3c(C)c(C)sc3n(CC(=O)C(C)(C)C)c2=O)cc1`, for which the survival is 121%.

For `COc1ccc(C2C(C(=O)Nc3ccc(C)cc3C)=C(C)Nc3nc(SCc4cccc(C)c4)nn32)c(OC)c1` (centres undefined), the survival is 164%.

Regarding `O=C(Nc1cccc(Cl)c1)c1ccc2c(c1)CCN2S(=O)(=O)c1ccccc1`, the survival was 41% (active).

As for `N#Cc1ccc2c(c1)nc1c3cccc4cccc(c(=O)n21)c43`, the survival was 72%.

As for `CCOc1ccc(NC(=O)N(Cc2c[nH]c3ccccc23)C2CCCCCC2)cc1`, the survival was 79%.

Regarding `Cc1cc(N2CCN(c3cccc(C)c3C)CC2)n2nc(C)c(-c3ccc(Cl)cc3)c2n1`, the survival was 87%.

Turning to `COc1ccc2oc(=O)cc(CN3CCN(C(=O)c4ccccc4F)CC3)c2c1`, the survival is 36% (active).

Turning to `COC(=O)c1ccccc1NC(=O)Cn1ncc2c(C)n(Cc3ccc(F)cc3)c(C)c2c1=O`, the survival was 52%.

Take `CCOC(=O)c1ccc(NC(=O)CSc2ccc(-c3sc(C)nc3C)nn2)cc1`: the survival was 37% (active).

In the case of `O=C(Nc1cccc(Cl)c1)N1CCSc2ccccc21`, the survival was 79%.

Regarding `Cc1ccc(S(=O)(=O)Nc2nnc(CC(C)(C)C)s2)cc1`, the survival was 87%.

With `Cc1ccc(NC(=O)CSc2nc3nccnc3c(=O)n2CCc2c[nH]c3ccccc23)cc1C`, the survival is 37% (active).

`O=C(c1ccccc1Br)N(Cc1ccco1)Cc1ccco1`: the survival was 45% (active).

Turning to `Cc1cccc(C)c1OCc1cc(=O)n2c(-c3ccccc3)csc2n1`, the survival was 19% (active).

Turning to `NC(=O)c1c(NC(=O)c2cc(-c3ccc(F)cc3)on2)sc2c1CCCC2`, the survival was 62%.

As for `CCS(=O)(=O)N1CC(=O)N(c2ccc(Cl)cc2)C(C)(C(=O)NC2CCCCCC2)C1` (centres undefined), the survival was 115%.

On to `Cc1ccccc1Nc1c(-c2ccc(Cl)s2)nc2c(C)cccn12`, for which the survival is 69%.

`Cc1ccc(-c2ccc(CCC(=O)O)n2-c2ccc(C(C)C)cc2)cc1`: the survival was 44%.

Turning to `Cc1ccc(S(=O)(=O)Cc2ccc(C(=O)NCCc3ccc(Cl)cc3)o2)cc1`, the survival was 56%.

As for `Nc1ccc(Oc2ccc(C(=O)O)c(C(=O)O)c2)cc1`, the survival is 98%.

For the compound `O=C(Nc1ccc(F)cc1)c1ccc(CN2CC(=O)N3CCCCC3C2=O)cc1` (centres undefined), the survival is -4% (active).

In the case of `COC(=O)CC1=C(C(=O)OC)C(c2ccc(C(=O)OC)cc2)C(C#N)=C(N)O1` (centres undefined), the survival is 77%.

As to `N#CC(C#N)=Cc1cn(CC(=O)Nc2ccccc2)c2ccccc12`, the survival is 66%.

Consider `CCOC(=O)c1c(C)[nH]c(C)c1S(=O)(=O)N1CCC(C(=O)Nc2ccc(C)c(N(C)C)c2)CC1`, for which the survival was 84%.

On to `CC(=O)N1CCN(c2ccccc2N)CC1`, for which the survival was 93%.

For `COc1ccc(/C=C/c2nc(C#N)c(N3CCC(C)CC3)o2)cc1OC`, the survival is 81%.

As to `Cc1c(Cl)cccc1NC(=O)C(=O)NCCc1csc2nc(-c3ccccc3F)nn12`, the survival was 6% (active).

As for `Cc1ccc(-c2nc(S(=O)(=O)c3ccccc3)c(N3CCN(c4ccccc4)CC3)o2)cc1`, the survival is 102%.

As to `O=C(Cn1nc(C(F)(F)F)c2c1CCCC2)Nc1ccc(F)c(Cl)c1`, the survival is 62%.

`Cc1ccccc1Nc1c(-c2c(F)cccc2Cl)nc2ccc(Br)cn12`: the survival is 69%.

With `COc1cccc2cc(C(=O)N3CCN(c4cc(C)ccc4C)CC3)c(=O)oc12`, the survival is 56%.

Regarding `Cc1ccc(N2CCN(S(=O)(=O)c3ccc(F)c(C(=O)Nc4ccc(Cl)cc4Cl)c3)CC2C)cc1` (centres undefined), the survival is -4% (active).

(Values after PubChem BioAssay AID463173 (ICCB-Longwood Screening Facility, Harvard Medical School, 2010).)
